Assay outcomes as filed in PubChem BioAssay.
Rows were chosen to be rich in hits. Some 2.4% of all compounds tested hit in one or more screens of this group.
ADAM17 inh – ADAM17 inhibition, QFRET primary screen; P78536; recombinant ADAM17, EDANS/DABCYL FRET peptide cleavage; inhibition, % at 6.95 µM; 370,000 compounds, 0.83% hits;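 active = inhibition above the mean of compounds lying between control limits plus 3 SD, set per campaign, cut at about 8.5% in these data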;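 note: 0% = DMSO-only wells as the low control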
ADAM10 inh – inhibits human ADAM10 | O14672 | recombinant ADAM10, EDANS/DABCYL FRET peptide cleavage, 3 h | inhibition, % at 7 µM | 370,000 compounds, 0.62% hits | AID 720582;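 active = inhibition above a per-campaign cutoff equal to the mean of compounds falling between control-based bounds plus 3 SD, cut at about 20% in these data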;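 note: 0% = DMSO wells while the 100% control is not disclosed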
A3A deaminase – human APOBEC3A DNA deaminase inhibition. P31941. recombinant A3A, FAM/TAMRA ssDNA deamination fluorescence. inhibition, % at 20 µM. 330,000 compounds, 0.41% hits. AID 493011;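 active = at least 40% inhibition at 20 µM here, with at most 30% in a related deaminase screen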;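 note: plate controls were A3A with DMSO for no effect and wells lacking A3A enzyme for full effect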
Target sequence (P31941 whole entry, looked up): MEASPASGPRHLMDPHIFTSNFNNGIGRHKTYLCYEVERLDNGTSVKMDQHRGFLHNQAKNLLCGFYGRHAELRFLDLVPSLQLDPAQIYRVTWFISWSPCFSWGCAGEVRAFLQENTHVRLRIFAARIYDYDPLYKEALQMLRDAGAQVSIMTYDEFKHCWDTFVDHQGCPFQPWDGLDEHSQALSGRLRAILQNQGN
CendR NRP1 mod – NRP-1/CendR interaction modulation; O14786; FAM-RPARPAR peptide binding to NRP-1, fluorescence polarization; inhibition, % at 25 µM; 360,000 compounds, 0.85% hits; AID 602438;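 active = inhibition or corrected inhibition above about 18%, plus a signal ratio from 0.5 to 1.5, limit read from the data, passing the limit was not always enough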
A3G deaminase – APOBEC3G (human) deaminase inhibition; 330,000 compounds, 0.28% hits; recombinant A3G, ssDNA deamination FAM/TAMRA fluorescence; inhibition, % at 20 µM;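 active = inhibition of at least 40% at 20 µM, with no more than 30% in the related APOBEC3A deaminase screen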;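 note: plate controls were DMSO wells with A3G for no effect and wells lacking A3G enzyme for full effect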
Target sequence (Q9HC16 whole entry, looked up): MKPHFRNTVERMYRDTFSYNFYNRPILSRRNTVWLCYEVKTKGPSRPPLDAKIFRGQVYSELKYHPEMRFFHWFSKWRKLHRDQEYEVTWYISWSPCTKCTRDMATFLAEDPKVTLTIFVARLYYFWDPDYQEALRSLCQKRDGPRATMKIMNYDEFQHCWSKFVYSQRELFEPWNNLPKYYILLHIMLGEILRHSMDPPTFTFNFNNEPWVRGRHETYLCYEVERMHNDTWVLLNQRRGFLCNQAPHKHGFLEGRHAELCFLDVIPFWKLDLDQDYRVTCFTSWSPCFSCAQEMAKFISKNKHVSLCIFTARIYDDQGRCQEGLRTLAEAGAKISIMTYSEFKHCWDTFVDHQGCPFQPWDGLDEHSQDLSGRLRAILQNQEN
Starred values were filed as active, the others as inactive; / = no result shown.

SMILES | ADAM17 inh | ADAM10 inh | A3A deaminase | CendR NRP1 mod | A3G deaminase
CC(C)(C)OC(=O)C[C@H]1C/C=C\C[C@H](CC(=O)N(CCO)Cc2ccccc2)C(=O)NCCOC1=O | -1.7 | 2.3 | 2.1 | 29.2* | -3.1
CSCCC(NC(=O)c1ccc(Cl)cc1Cl)C(=O)NCC(c1cccs1)N(C)C (stereo not given) | -0.8 | -1.8 | / | 25.5* | /
Fc1ccccc1N1CCN(c2cnc3ccccc3n2)CC1 | -1.6 | 2.7 | -20.8 | 24.4* | -6.5
C[N+](C)(CC#Cc1ccccc1)CC(=O)c1ccccc1 | -1.7 | -6.9 | -1.3 | 41.9* | -6.0
COc1ccc(C2CC(c3ccccc3)n3nc(NC(=O)c4cccs4)nc3N2)cc1 (stereo not given) | -37.5 | -120.0 | 1.0 | 1.8 | -1.5
Cn1c(=O)c2c(nc(CN3CCN(C(=O)c4ccco4)CC3)n2Cc2ccc(F)cc2)n(C)c1=O | -7.3 | -7.1 | -3.1 | 28.4* | -0.5
Nc1nc(CSc2nc3ccccc3s2)nc(Nc2ccccc2)n1 | / | / | 0.7 | / | 0.5
COc1cccc(NC(=S)NCCC(c2ccccc2)c2ccccc2)c1 | 7.4 | 17.4 | -4.1 | 3.8 | -3.4
Nc1c(-c2ccccc2)c(CSc2nc3ccccc3[nH]2)nn1-c1cccc(Cl)c1 | 2.1 | -0.8 | -4.5 | 0.6 | -7.8
O=C(CSc1nc2ccccc2nc1N1CCOCC1)NCc1ccc(Cl)cc1Cl | 0.4 | -1.0 | / | / | /
N#C/C(=C\c1ccc(-c2cccc([N+](=O)[O-])c2)o1)C(=O)N1CCOCC1 | -2.2 | -7.3 | -2.8 | 19.6 | -6.0
Cc1ccccc1-n1c(-c2ccc(Br)o2)n[nH]c1=S | -3.2 | -3.8 | -1.3 | -5.2 | 27.3
O=C1C=CC(=Nc2ccc3c(c2)C(=O)c2ccccc2-3)O1 | 12.1* | 10.7 | / | -2.3 | /
COc1ccc(CC(=O)OCc2cc3ccccc3[nH]c2=O)cc1 | -2.8 | -18.3 | -5.1 | 25.4* | -12.1
COC(=O)[C@@]12CCCCN1[C@H](c1ccc(-c3ccc(OC)cc3)cc1)[C@@H]1C(=O)N(C)C(=O)[C@@H]12 | 0.4 | 3.7 | 0.3 | 4.9 | -4.0
Cc1ccccc1C1CCC2(CC1)CCN(CC[C@@H](O)c1ccccc1)C2=O (stereo not given in full) | 1.2 | 11.3 | / | / | /
Cc1cc(C)n2c(SCC(=O)Nc3cccc(S(N)(=O)=O)c3)nnc2n1 | -3.1 | -14.5 | 2.2 | 24.2* | 3.6
O=C1c2ccccc2C(=O)c2c1ccc(C(=O)N1CCCCC1)c2NCCO | -3.9 | -6.6 | 4.5 | -1.1 | 4.7
C=CC[C@@]1(c2ccccc2)Oc2ccccc2-c2nc3ccccc3nc21 | -25.8 | -101.5 | / | / | /
Nc1[nH]c(C(=O)c2ccccc2)c(-c2ccccn2)c1C(=O)c1c[nH]c2ccc(Br)cc12 | -4.1 | -10.4 | / | / | /
COCc1cc(N2CCN(C(=O)OC(C)(C)C)C[C@@H]2C)ccc1N1CC[C@@H](O)C1 | -0.9 | -9.7 | / | / | /
CC(C)Oc1cc(NC(=O)CS(=O)CC(=O)N(C)C)c(Cl)cc1Cl (stereo not given) | -0.5 | -3.9 | 1.2 | 25.2* | 0.4
COC(=O)c1cc(S(=O)(=O)NCC2CCN(C(=O)C(=O)c3cccs3)CC2)cs1 | -5.9 | -1.5 | / | / | /
FCCCOc1ccc(-c2nccc(-c3ccccn3)n2)cc1 | -2.3 | -2.4 | -1.1 | 20.8* | -2.1
CC(NC(=S)NCCCN1CCOCC1)C12CC3CC(CC(C3)C1)C2 (stereo not given) | -0.8 | 2.8 | -0.9 | 26.7* | 0.7
SMILES | ADAM17 inh | ADAM10 inh | A3A deaminase | CendR NRP1 mod | A3G deaminase
CN(c1cccc(Cl)c1)S(=O)(=O)c1cccc(C(=O)NCc2ccncc2)c1 | -7.1 | -8.4 | -3.0 | 24.0* | -6.5
CN(Cc1cccc(F)c1)C(=O)c1cc(S(=O)(=O)N2CCOCC2)ccc1N1CCCC1 | 0.2 | 3.3 | 0.5 | 7.5 | -2.9
C[C@@H](c1ccccc1)N1C[C@H](COCc2ccccc2)Oc2cc(N3CCC[C@H]3C(N)=O)ccc2S1(=O)=O | -1.9 | -5.8 | / | 2.9 | /
CC/S(=N\S(=O)(=O)c1ccc(C)cc1)c1ccccc1 (stereo not given) | -2.9 | 9.8 | -3.5 | -10.8 | -2.2
C[C@H](CO)N1C[C@H](C)[C@@H](CN(C)C(=O)Nc2ccc3c(c2)OCO3)Oc2c(NS(=O)(=O)c3ccc(F)cc3)cccc2C1=O | -1.2 | -0.2 | -3.1 | 31.0* | -5.3
Cc1ccc2c(c1)C1CS(=O)(=O)N(C3CCCC3)C(=O)N1C2 (stereo not given) | 4.6 | 5.6 | / | / | /
C[C@H](CO)N1C[C@H](C)[C@@H](CN(C)C(=O)Nc2ccc(C(F)(F)F)cc2)Oc2c(NS(=O)(=O)c3ccccc3)cccc2C1=O | 1.4 | 11.7 | 1.4 | 36.2* | -6.5
CC1(C)CCCN(C(=O)c2ccc3c(c2NCCO)C(=O)c2ccccc2C3=O)C1 | -0.6 | 5.1 | -5.3 | 27.5* | -5.5
O=C1C2C3CC(C(Br)C3Br)C2C(=O)N1CC1CCCO1 (stereo not given) | 0.4 | -2.1 | -1.2 | -2.0 | -4.3
CCc1ccccc1NC(=O)NC1CC2CCC(C1)N2Cc1ccco1 (stereo not given) | -4.9 | -6.2 | -0.3 | 19.7* | -5.2
CCCc1ccc(-c2cc(NC(=O)Cc3c(C)[nH]c4ccccc34)ccc2N(C)c2cccnc2)cc1 | 6.6 | -7.4 | / | / | /
CC(C)NC(=O)COc1coc(CN2CCN(c3ccccc3)CC2)cc1=O | 2.1 | 6.2 | -3.4 | 23.2* | -3.2
O=C(Cn1cnc2c(NC(=O)OCc3ccccc3)ncnc21)NCCN1CCOCC1 | -6.1 | -8.2 | 0.8 | 28.9* | -1.2
O=C(CCNC(=O)c1ccc(Cl)cc1)NN1C(=O)NC2(CCCCC2)C1=O | 0.7 | -8.6 | 0.1 | 20.0* | -10.6
Nc1ncnc(N)c1NC(=O)c1ccccc1 | 0.9 | -3.1 | / | / | /
C[C@H](CO)N1C[C@H](C)[C@@H](CN(C)Cc2ccc(C(=O)O)cc2)Oc2c(NC(=O)Cc3ccccc3)cccc2C1=O | -4.3 | -4.7 | 1.4 | 30.4* | -4.2
Cn1c(=O)c2c(nc(CN3CCOCC3)n2CCN2CCOCC2)n(C)c1=O | / | / | 3.5 | 26.8* | -3.4
COC(=O)C1=C(C(=O)OC)[C@@H]2N(C)c3ccccc3[C@@]23C[C@@H](CO)N(C(=O)c2cccs2)C3=N1 | -1.8 | -6.1 | -3.2 | 17.7 | -7.2
Cc1cc2cc(CNC(=O)c3ccc4c(c3)OCO4)ccc2n1C | -5.9 | -7.3 | 3.7 | 19.6* | 1.5
COC1(OC)N=C(N)C2(C#N)C(c3ccc(F)cc3)C12C#N (stereo not given) | -1.9 | 0.6 | 3.4 | 30.8* | -2.9
O=[N+]([O-])c1cc2c(ccc3occc32)o1 | -1.0 | -8.3 | / | / | /
C[C@H]1[C@H](NC(=O)/C(=N\OC(C)(C)C(=O)O)c2csc(N)n2)C(=O)N1S(=O)(=O)O | -3.9 | -10.8 | / | / | /
O=C(NCCN1CCN(C(=O)c2cccc(OC(F)F)c2)CC1)c1cccc(OC(F)F)c1 | 2.8 | -11.5 | -3.7 | 22.4* | -8.9
CCCCN1CN2Cc3cc(OC)ccc3C2CS1(=O)=O (stereo not given) | -8.1 | -26.6 | / | / | /
COC(=O)[C@]12C[C@H](CC(=O)NCc3ccc(OC)c(OC)c3)C(=O)N(Cc3ccccc3)C1=C[C@H](C(C)(C)C)O[C@@H]2C | 1.4 | -1.6 | / | / | /
CCCCN1CC(COc2ccc(OC)cc2)OCCS1(=O)=O (stereo not given) | 1.1 | 2.4 | / | / | /
